# Measurements published in PubChem BioAssay (Tox21).
# Values without a mark were called inactive. Records with an inconclusive call do not appear. Entries that show only a call come without a potency. The source made the active and inactive calls. Unless noted, calls follow the shape of the full dose curve.
# What was measured:
# [1] = Nuclear factor erythroid 2-related factor 2/antioxidant responsive element (Nrf2/ARE) small molecule agonists: qHTS cell viability counter screen in human keratinocytes (AID 1919968; active = well fitted curve in the direction sought with a large enough effect in the repeat runs; an effect the other way counts as inactive or inconclusive; also: nearly all actives have a fitted effect of over 55% in size)
# In short: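 After a 5 h attachment period, ARE-reporter keratinocytes were dosed with compounds in DMSO and then cultured 23 h at 37 C. Cell viability came from CellTiter-Fluor signal read after a further 1 h.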
# [2] = Nuclear factor erythroid 2-related factor 2/antioxidant responsive element (Nrf2/ARE) small molecule agonists: luciferase reporter gene qHTS assay in human keratinocytes (AID 1919969); also: nearly all actives have a fitted effect of over 35% in size; also: potency is read from the fitted curve at half-maximal effect
# [3] = biological target: Gonadotropin-releasing hormone receptor (Homo sapiens) (UniProt P30968); test: Human gonadotropin-releasing hormone receptor (GnRHR) small molecule agonists, calcium flux assay in GnRHR-HEK293 cells (AID 1920063); also: nearly all actives have a fitted effect of over 35% in size
# In short: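 We seeded human GnRHR-expressing HEK293 cells for 18 hours, loaded them with calcium dye for an hour at 37 C, added test compounds, and recorded fluorescence intensity kinetically for three minutes.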
# [4] = biological target: KiSS-1 receptor (Homo sapiens) (UniProt Q969F8); test: Human kisspeptin (KISS1R) small molecule agonists, calcium flux assay in KISS1R-HEK293 cells (AID 1920064; active = well fitted curve in the direction sought with a large enough effect in the repeat runs; an effect the other way counts as inactive or inconclusive)
# In short: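 Kinetic calcium assay, 1 s sampling over 3 min at Ex/Em 480/540, in HEK293 cells engineered with human KISS1R; compounds delivered in DMSO after 1 h dye loading.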
# [5] = G protein-coupled receptor (GPCR) small molecule agonists, calcium flux assay: HEK293 wild type cell line counter screen (AID 1920065)
# In short: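 Calcium-sensitive dye, loaded 1 h at 37 C into cells cultured 18 h, reports compound-evoked calcium release as fluorescence (Ex/Em 480/540), measured over 3 min. Agonist mode; 15-point titrations, triplicate.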
# [6] = p53 small molecule agonists, cell-based qHTS assay with human liver microsomes (AID 1963577);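 also: p53 response element beta-lactamase reporter cells with liver microsomes plus NADPH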
# In short: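 HLM-supplemented p53RE-bla reporter assay: 16 h compound exposure at 37 C, microsomes and NADPH each 0.5 mg/mL final, read by fluorescence intensity.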
# [7] = p53 small molecule agonists, cell-based qHTS assay with human liver microsomes: qHTS cell viability counter screen (AID 1963579); also: nearly all actives have a fitted effect of over 45% in size
# In short: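 Viability of p53RE-bla cells is measured as CellTiter-Glo luminescence following a 16 h, 37 C incubation with compound, liver microsomes from human donors and NADPH.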
# [8] = p53 small molecule agonists, cell-based qHTS assay with rat liver microsomes: qHTS cell viability counter screen (AID 1963580); also: nearly all actives have a fitted effect of over 45% in size
# In short: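 p53RE-bla HCT-116 cells (4,000/well) rested 5 h at 37 C, then given Tox21 compounds in DMSO with rat liver microsomes (0.5 mg/mL final) plus NADPH (0.5 mg/mL final) for 16 h at 37 C. Viability read by CellTiter-Glo luminescence after 30 min at room temperature.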
# [9] = p53 small molecule agonists, cell-based qHTS assay: qHTS cell viability counter screen (AID 1963581); also: nearly all actives have a fitted effect of over 45% in size
# In short: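 Following 5 h attachment, HCT-116 p53RE-bla cells took up compound for 16 h at 37 C; the reporter was read with B/G FRET substrate (2 h RT), and viability then via CellTiter-Glo ATP luminescence.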
# [10] = p53 small molecule agonists, cell-based qHTS assay (AID 1963582; active = well fitted activation curve with a large enough effect in the signal ratio in the repeat runs, not every such curve was filed as active; the % refers to the signal ratio)
# In short: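 In this cell-based concentration-response screen, a p53 response element drives beta-lactamase; cells received DMSO-borne compounds after 5 h culture and were incubated a further 16 h before FRET substrate development.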
# [11] = biological target: 5-hydroxytryptamine receptor 2A (Homo sapiens) (UniProt P28223); test: 5-hydroxytryptamine receptor 2A (HTR2A) small molecule antagonists, cell-based qHTS assay (AID 1963586); also: nearly all actives have a fitted effect of over 45% in size
# In short: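 Antagonist-mode intracellular calcium assay: DOI (4 nM) added after 5 min compound pre-incubation at room temperature to dye-loaded HTR2A-CHO cells. Fluorescence followed for 3 min, sampled every second.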
# [12] = biological target: 5-hydroxytryptamine receptor 2A (Homo sapiens) (UniProt P28223); test: 5-hydroxytryptamine receptor 2A (HTR2A) small molecule agonists, cell-based qHTS assay (AID 1963587); also: nearly all actives have a fitted effect of over 30% in size
# In short: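 HTR2A-CHO cells, plated 18 h at 37 C/5% CO2, dye-loaded 1 h at 37 C; compounds in DMSO added by pin tool (agonist mode). Intracellular calcium flux read as kinetic fluorescence on FDSS over 2 min at 1 s intervals.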
# [13] = biological target: Muscarinic acetylcholine receptor M1 (Homo sapiens) (UniProt P11229); test: Cholinergic receptor muscarinic 1 (CHRM1) small molecule antagonists, cell-based qHTS assay (AID 1963588); also: nearly all actives have a fitted effect of over 40% in size
# In short: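 CHRM1-CHO calcium-flux assay, antagonist mode. Cells were seeded 18 h, dye-loaded 1 h at 37 C and given compound for 5 min at RT, then acetylcholine was added at 50nM. FDSS fluorescence was read 3 min; 15 concentrations, three runs.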
# [14] = biological target: Muscarinic acetylcholine receptor M1 (Homo sapiens) (UniProt P11229); test: Cholinergic receptor muscarinic 1 (CHRM1) small molecule agonists, cell-based qHTS assay (AID 1963589); also: nearly all actives have a fitted effect of over 35% in size
# In short: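 Measures agonist-induced intracellular calcium rise. Stable human CHRM1 CHO line, 1 h dye load at 37 C, compounds from DMSO, kinetic fluorescence read.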
# [15] = cAMP Responsive Elements (CRE) small molecule agonists, cell-based qHTS assay (AID 1963590)
# In short: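 A CRE-responsive beta-lactamase reporter in HEK 293T cells was used. Treatment ran 3 h at 37 C; detection used LiveBLAzer B/G FRET substrate for 2 h at room temperature.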
# [16] = biological target: Beta-2 adrenergic receptor (Homo sapiens) (UniProt P07550); test: Adrenergic beta2 receptor (ADRB2) small molecule agonists, cell-based qHTS assay (AID 1963593);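 also: CHO cells stably overexpressing human ADRB2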
# In short: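 CHO cells stably over-expressing ADRB2 were plated overnight at 37C, then dosed with compounds plus a stimulation mix containing 100uM IBMX and 25uM Ro-20-1724 for 0.5hr at room temperature. cAMP was measured by HTRF competition, 1hr.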
# [17] = biological target: D(2) dopamine receptor (Homo sapiens) (UniProt P14416); test: Dopamine D2 receptor (DRD2) small molecule agonists, cell-based qHTS assay (AID 1963594); also: nearly all actives have a fitted effect of over 35% in size
# In short: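 HEK293 cells stably expressing DRD2 were cultured 24 h at 37 C, then given Ro20-1724 (0.1 mM final) and compounds for 10 min at room temperature. NKH477 (200nM) was then added for 30 min. cAMP was read by HTRF.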
# [18] = cAMP Responsive Elements (CRE) small molecule antagonists, cell-based qHTS assay (AID 1963591; active = well fitted inhibition curve with a large enough effect in the signal ratio in the repeat runs, not every such curve was filed as active; the % refers to the signal ratio)
# In short: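 HEK293T cells carrying a CRE-driven beta-lactamase reporter receive compound and NKH477 (0.25 uM final) for 3 h. Fluorescence from LiveBLAzer B/G FRET substrate is read after 2 h at room temperature.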
# [19] = biological target: Beta-2 adrenergic receptor (Homo sapiens) (UniProt P07550); test: Adrenergic beta2 receptor (ADRB2) small molecule antagonists, cell-based qHTS assay (AID 1963592); also: series mostly up to about 92 µM; nearly all actives have a fitted effect of over 50% in size
# In short: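 Cells (CHO, stable ADRB2 overexpression) incubated 18-20hr at 37C; compounds added from DMSO; agonist mix (1nM isoproterenol, 100uM IBMX, 25uM Ro-20-1724) added; 0.5hr RT; d2-cAMP and anti-cAMP-cryptate added; 1hr RT; 665/615 nm read.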
# [20] = biological target: D(2) dopamine receptor (Homo sapiens) (UniProt P14416); test: Dopamine D2 receptor (DRD2) small molecule antagonists, cell-based qHTS assay (AID 1963595; active = well fitted inhibition curve with a large enough effect in the signal ratio in the repeat runs, with a control signal flat; the % refers to the signal ratio)
# In short: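 Antagonism was scored as restored cAMP in HEK293-DRD2 cells. These cells were stimulated with 200 nM NKH477 and 12 nM quinpirole for 30 min at room temperature, in the presence of 0.1 mM Ro20-1724.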
# Sequence of Gonadotropin-releasing hormone receptor (Homo sapiens) (P30968 whole entry, looked up): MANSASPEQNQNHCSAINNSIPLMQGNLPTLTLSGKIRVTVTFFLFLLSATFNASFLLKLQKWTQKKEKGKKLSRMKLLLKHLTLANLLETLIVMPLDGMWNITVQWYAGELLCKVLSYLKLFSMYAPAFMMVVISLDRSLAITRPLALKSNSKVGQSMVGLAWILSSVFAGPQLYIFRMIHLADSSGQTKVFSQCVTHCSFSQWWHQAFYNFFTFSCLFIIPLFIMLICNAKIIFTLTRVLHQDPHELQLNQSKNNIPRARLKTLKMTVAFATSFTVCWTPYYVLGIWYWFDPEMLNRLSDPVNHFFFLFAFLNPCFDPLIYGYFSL
# Sequence of KiSS-1 receptor (Homo sapiens) (Q969F8 whole entry, looked up): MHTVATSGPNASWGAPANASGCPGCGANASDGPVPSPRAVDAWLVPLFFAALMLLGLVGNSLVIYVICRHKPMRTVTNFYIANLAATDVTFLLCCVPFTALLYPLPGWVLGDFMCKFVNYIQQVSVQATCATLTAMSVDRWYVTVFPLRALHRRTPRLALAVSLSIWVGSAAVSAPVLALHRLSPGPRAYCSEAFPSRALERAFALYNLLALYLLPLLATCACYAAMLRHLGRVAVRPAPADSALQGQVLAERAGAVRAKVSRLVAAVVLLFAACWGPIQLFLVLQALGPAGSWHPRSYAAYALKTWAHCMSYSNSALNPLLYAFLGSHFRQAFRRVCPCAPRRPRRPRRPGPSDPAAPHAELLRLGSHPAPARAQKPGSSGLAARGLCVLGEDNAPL
# Sequence of 5-hydroxytryptamine receptor 2A (Homo sapiens) (P28223 whole entry, looked up): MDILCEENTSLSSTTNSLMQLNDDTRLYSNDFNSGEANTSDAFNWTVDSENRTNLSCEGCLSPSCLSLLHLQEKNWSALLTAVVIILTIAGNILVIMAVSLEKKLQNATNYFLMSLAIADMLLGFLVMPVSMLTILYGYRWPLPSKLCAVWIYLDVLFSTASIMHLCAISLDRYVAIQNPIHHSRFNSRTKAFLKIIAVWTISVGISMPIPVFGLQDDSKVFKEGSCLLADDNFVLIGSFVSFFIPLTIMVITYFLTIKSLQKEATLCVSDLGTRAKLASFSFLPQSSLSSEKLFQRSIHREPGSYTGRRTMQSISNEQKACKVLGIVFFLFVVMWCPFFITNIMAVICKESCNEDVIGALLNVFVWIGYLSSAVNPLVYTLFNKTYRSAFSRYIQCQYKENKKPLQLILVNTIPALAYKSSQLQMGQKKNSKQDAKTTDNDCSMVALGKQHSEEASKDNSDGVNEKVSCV
# Sequence of D(2) dopamine receptor (Homo sapiens) (P14416 whole entry, looked up): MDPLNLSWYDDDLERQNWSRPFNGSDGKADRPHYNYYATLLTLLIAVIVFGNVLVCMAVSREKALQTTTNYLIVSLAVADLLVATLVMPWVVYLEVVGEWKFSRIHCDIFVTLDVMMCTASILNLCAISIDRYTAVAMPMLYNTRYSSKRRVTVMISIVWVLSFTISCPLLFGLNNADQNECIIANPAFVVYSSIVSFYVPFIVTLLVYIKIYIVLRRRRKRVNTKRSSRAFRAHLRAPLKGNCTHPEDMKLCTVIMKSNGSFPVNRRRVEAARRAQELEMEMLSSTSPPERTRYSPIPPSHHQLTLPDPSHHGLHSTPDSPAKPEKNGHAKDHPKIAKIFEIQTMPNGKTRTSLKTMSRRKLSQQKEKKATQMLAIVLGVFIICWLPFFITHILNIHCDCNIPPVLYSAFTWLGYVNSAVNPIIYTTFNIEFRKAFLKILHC
# Sequence of Beta-2 adrenergic receptor (Homo sapiens) (P07550 whole entry, looked up): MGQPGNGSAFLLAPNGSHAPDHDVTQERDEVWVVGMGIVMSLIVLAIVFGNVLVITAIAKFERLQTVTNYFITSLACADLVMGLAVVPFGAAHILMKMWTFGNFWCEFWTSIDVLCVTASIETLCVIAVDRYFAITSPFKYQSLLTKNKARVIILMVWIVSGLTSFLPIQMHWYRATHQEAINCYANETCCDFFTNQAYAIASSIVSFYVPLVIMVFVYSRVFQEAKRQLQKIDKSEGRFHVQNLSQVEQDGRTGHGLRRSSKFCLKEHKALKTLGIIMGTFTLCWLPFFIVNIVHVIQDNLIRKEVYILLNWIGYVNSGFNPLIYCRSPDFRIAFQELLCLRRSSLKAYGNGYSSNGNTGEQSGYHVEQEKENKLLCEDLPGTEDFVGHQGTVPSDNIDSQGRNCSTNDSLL
# Sequence of Muscarinic acetylcholine receptor M1 (Homo sapiens) (P11229 whole entry, looked up): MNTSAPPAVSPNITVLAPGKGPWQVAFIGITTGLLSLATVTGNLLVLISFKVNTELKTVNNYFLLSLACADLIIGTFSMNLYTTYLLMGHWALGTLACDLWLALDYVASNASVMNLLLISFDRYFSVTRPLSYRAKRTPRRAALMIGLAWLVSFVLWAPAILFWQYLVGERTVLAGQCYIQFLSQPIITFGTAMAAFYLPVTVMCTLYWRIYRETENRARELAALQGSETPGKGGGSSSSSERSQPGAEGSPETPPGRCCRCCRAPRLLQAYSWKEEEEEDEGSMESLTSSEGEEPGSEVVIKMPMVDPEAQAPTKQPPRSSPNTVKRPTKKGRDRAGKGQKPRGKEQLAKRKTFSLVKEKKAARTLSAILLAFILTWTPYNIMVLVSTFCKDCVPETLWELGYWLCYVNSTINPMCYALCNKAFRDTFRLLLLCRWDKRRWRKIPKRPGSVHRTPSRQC
structure (smiles),measurement,setting,value
CCCCOCCOCCOCCCC,Potency,[1],inactive
same,Potency,[2],inactive
same,Potency,[3],inactive
same,Potency,[4],inactive
same,Potency,[5],inactive
same,Potency,[6],inactive
same,Potency,[7],inactive
same,Potency,[8],inactive
same,Potency,[9],inactive
same,Potency,[10],inactive
same,Potency,[11],inactive
same,Potency,[12],inactive
same,Potency,[13],inactive
same,Potency,[14],inactive
same,Potency,[15],inactive
same,Potency,[16],inactive
same,Potency,[17],inactive
CC(S)C(=O)NCC(=O)O (stereo not drawn),Potency,[1],inactive
same,Potency,[2],inactive
same,Potency,[3],inactive
same,Potency,[4],inactive
same,Potency,[5],inactive
same,Potency,[6],inactive
same,Potency,[7],inactive
same,Potency,[8],inactive
same,Potency,[9],inactive
same,Potency,[10],inactive
same,Potency,[11],inactive
same,Potency,[13],inactive
same,Potency,[14],inactive
same,Potency,[15],inactive
same,Potency,[18],inactive
same,Potency,[19],inactive
same,Potency,[16],inactive
same,Potency,[17],inactive
same,Potency,[20],inactive
COCC(C)OC(C)=O (stereo not drawn),Potency,[1],inactive
same,Potency,[2],inactive
same,Potency,[3],inactive
same,Potency,[4],inactive
same,Potency,[5],inactive
same,Potency,[6],inactive
same,Potency,[7],inactive
same,Potency,[8],inactive
same,Potency,[9],inactive
same,Potency,[10],inactive
same,Potency,[11],inactive
same,Potency,[12],inactive
same,Potency,[13],inactive
same,Potency,[14],inactive
same,Potency,[18],inactive
same,Potency,[19],inactive
same,Potency,[17],inactive
same,Potency,[20],inactive
CCCCCC1CCC(=O)O1 (stereo not drawn),Potency,[1],inactive
same,Potency,[2],inactive
same,Potency,[3],inactive
same,Potency,[4],inactive
same,Potency,[5],inactive
same,Potency,[6],inactive
same,Potency,[7],inactive
same,Potency,[8],inactive
same,Potency,[9],inactive
same,Potency,[10],inactive
same,Potency,[11],inactive
same,Potency,[12],inactive
same,Potency,[13],inactive
same,Potency,[14],inactive
same,Potency,[15],inactive
same,Potency,[18],inactive
same,Potency,[19],inactive
same,Potency,[17],inactive
same,Potency,[20],inactive
Cc1cc(C)c(N=Nc2c(O)c(S(=O)(=O)O)cc3cc(S(=O)(=O)O)ccc23)cc1C,"activity change, negative = cytotoxicity",[1],-4.24% [at 8.39 µM]
same,"activity, positive = activation",[2],-2.39% [at 8.39 µM]
same,activity change,[3],"0.758% [at 5.22 µM, hits give high values]"
same,activation,[4],0.221% [at 6.97 µM]
same,activation,[5],-0.909% [at 5.23 µM]
same,activation,[6],-0.355% [at 5.99 µM]
same,"activity change, negative = cytotoxicity",[7],0.236% [at 5.99 µM]
same,"activity change, negative = cytotoxicity",[8],-1.53% [at 5.99 µM]
same,"activity change, negative = cytotoxicity",[9],-0.59% [at 5.99 µM]
same,activation,[10],0.0696% [at 5.99 µM]
same,activation,[12],-1.44% [at 7.02 µM]
same,"activity, negative = inhibition",[13],26.6% [at 5.58 µM]
same,activation,[14],-0.143% [at 6.97 µM]
same,activation,[15],-0.168% [at 8.39 µM]
same,"activity change, negative = inhibition",[18],-0.183% [at 8.39 µM]
same,"activity change, negative = inhibition",[19],-5.6% [at 8.39 µM]
same,activation,[16],-2.26% [at 8.39 µM]
same,activation,[17],4.98% [at 8.39 µM]
same,"activity change, negative = inhibition",[20],0.169% [at 8.38 µM]
COc1ccc(NC(C)=O)cc1,Potency,[1],inactive
same,Potency,[2],inactive
same,Potency,[3],inactive
same,Potency,[4],inactive
same,Potency,[5],inactive
same,Potency,[6],inactive
same,Potency,[7],inactive
same,Potency,[8],inactive
same,Potency,[9],inactive
same,Potency,[10],inactive
same,Potency,[11],inactive
same,Potency,[13],inactive
same,Potency,[14],inactive
same,Potency,[15],inactive
same,Potency,[18],inactive
same,Potency,[19],inactive
same,Potency,[16],inactive
same,Potency,[17],inactive
same,Potency,[20],inactive
c1ccc(CCCc2ccncc2)cc1,Potency,[1],inactive
same,Potency,[2],48.6 µM (active)
same,Potency,[3],inactive
same,Potency,[4],inactive
same,Potency,[5],inactive
same,Potency,[6],inactive
same,Potency,[7],inactive
same,Potency,[8],inactive
same,Potency,[9],inactive
same,Potency,[10],inactive
same,Potency,[11],inactive
same,Potency,[12],inactive
same,Potency,[13],inactive
same,Potency,[14],inactive
same,Potency,[15],inactive
same,Potency,[18],inactive
same,Potency,[19],inactive
same,Potency,[17],inactive
same,Potency,[20],inactive
COc1ccc2cc(C=O)ccc2c1,Potency,[1],inactive
same,Potency,[2],inactive
same,Potency,[3],inactive
same,Potency,[4],inactive
same,Potency,[5],inactive
same,Potency,[6],inactive
same,Potency,[7],inactive
same,Potency,[8],inactive
same,Potency,[9],inactive
same,Potency,[10],inactive
same,Potency,[12],inactive
same,Potency,[13],inactive
same,Potency,[14],inactive
same,Potency,[15],inactive
same,Potency,[18],inactive
same,Potency,[19],inactive
same,Potency,[16],inactive
same,Potency,[20],inactive
